Experimental findings from PubChem BioAssay AID372 (MTDP, 2006) are described below.

SMILES strings stand for the structures. About 770 (0.77%) of roughly 100,000 compounds were called active. Only a selection was taken, and actives are over-represented in it overall. A number with no mark means an inactive call. Rule as the data show it: active = inhibition above about 50%; inactive = the rest.

What is called inhibition is the relative decrease from the control value, in per cent.

The target in the test is Gag-Pol polyprotein (Human immunodeficiency virus type 1 group M subtype B (isolate HXB2)) (UniProt P04585). Description: RNase H inhibition, HIV 1 Gag Pol polyprotein, FRET biochemical assay, screening (AID 372). The conditions noted are these: HIV-1 RT RNase H, FRET RNA/DNA substrate fluorescence; at 10 µM; stronger effect = higher value.
`O=C(O)c1cc(-c2ccc(C=C3C(=O)c4ccccc4C3=O)o2)ccc1O`: the inhibition is 11%.
For `Cc1ccc(-c2nc(N/N=C/c3ccccc3Cl)c3ccccc3n2)cc1` the value was 58% (active); for `O=C(Nc1ccc2nn(-c3ccccc3)nc2c1)c1ccc(Cl)c([N+](=O)[O-])c1`, 21%.
For `CCN1C(=O)NC(c2ccc(Br)cc2)C(C(=O)OCCOC)=C1C` (configuration not stated) the value was 0%; for `O=c1[nH]c(=O)n(-c2ccccc2Cl)c(O)c1C=C1C=CC=N1`, 0%; for `CCOC(=O)C(CCCCCOc1ccccc1C(C)(C)C)C(=O)OCC`, 20%.
In the case of `CC1CC(Nc2ccccc2)c2ccccc2N1` (configuration not stated) it was 0%; in that of `C=CCN1C(=O)/C(=C\c2ccc(-c3ccc([N+](=O)[O-])cc3)o2)C(=O)NC1=S`, 10%; in that of `Cc1ccc(N2NC(=O)/C(=C/c3ccc(Br)cc3)C2=O)cc1C`, 15%.
With `Cc1cc2nn(-c3ccccc3)nc2cc1NC(=O)c1cccc([N+](=O)[O-])c1C`, the inhibition was 16%.
In the case of `CC(=O)c1cccc(NC(=O)C2CCCCC2)c1` it was 0%.
For `COc1cccc(OC)c1C(=O)Nc1cc(C)ccn1` the value was 0%; for `N#Cc1c(-c2ccc(Br)cc2)cc(-c2ccc3c(c2)OCO3)c(C#N)c1N`, 48%.
As for `CC1=NN(c2ccc(S(N)(=O)=O)cc2)C(=O)/C1=C\c1ccc(-c2ccc([N+](=O)[O-])cc2)o1`, the inhibition was 63% (active).
In the case of `COc1ccc2oc(=O)c(C(=O)Nc3cccc(Cl)c3)cc2c1` it was 5%; in that of `Cc1cc(C)nc(NS(=O)(=O)c2ccc(NS(=O)(=O)c3ccc4c(c3)C(=O)c3ccccc3-4)cc2)n1`, 15%; in that of `COc1cccc2cc(-c3csc(Nc4ccc(C(C)=O)cc4)n3)c(=O)oc12`, 14%.
In the case of `Cc1ccc(OCCOC(=O)Nc2ccc(Cl)c(Cl)c2)cc1` it was 46%.
For `Cc1nonc1-c1cn2cc(Cl)ccc2n1` the value was 8%; for `COc1cccc2c1NC(c1ccc([N+](=O)[O-])cc1)C1CC=CC21` (configuration not stated), 51% (active).
As for `CC(=O)N1CCN(c2ccc(NC(=O)c3ccc(-c4ccccc4)cc3)cc2)CC1`, the inhibition was 5%.
In the case of `O=C1NC(=S)N(c2cccc(Cl)c2Cl)C(=O)/C1=C/c1ccc(I)o1`, the inhibition was 45%.
As to `CC1=NN(c2ccc(S(N)(=O)=O)cc2)C(=O)/C1=C\c1ccc(-c2cc([N+](=O)[O-])ccc2C)o1`, the inhibition is 42%.
For `O=C(Nc1ccc(-c2nc3ccccc3o2)c(O)c1)c1ccc(-c2cccc(Cl)c2)o1` the value was 10%.
In the case of `COc1ccc(C(=O)/C=C/c2ccc(-c3cc(Cl)ccc3Cl)o2)cc1`, the inhibition is 15%.
For `NC1=NC(=O)/C(=C/c2ccc(OC(=O)c3cccc4ccccc34)cc2)S1` the value was 20%; for `CCc1c(C)sc(NC(=O)c2ccncc2)c1C(=O)OC`, 73% (active).
In the case of `CC(C)(C)N1C(=O)c2ccc(C(=O)c3ccc(C(=O)O)cc3)cc2C1=O` it was 0%.
Take `COc1cc(C2/C(=C(\O)c3ccc(C)cc3)C(=O)C(=O)N2CCCC(=O)O)ccc1O` (configuration not stated): the inhibition was 0%.
In the case of `O=C(CSc1nc(O)cc(=O)[nH]1)C1CC1` it was 11%.
For `O=C1NC(=O)N(c2ccc3c(c2)OCO3)C(=O)/C1=C/c1ccc(-c2cccc(Cl)c2)o1` the value was 53% (active).
Regarding `CCOc1cc(C(=S)N2CCCCC2)cc(I)c1O`, the inhibition is 59% (active).
As for `O=C(NC(=S)Nc1cccc(C(F)(F)F)c1)c1ccc(-c2ccc(Cl)cc2)o1`, the inhibition was 10%.
In the case of `O=C(COc1ccc(Cl)cc1)Nc1ccc2oc(-c3ccccc3)nc2c1`, the inhibition was 16%.
In the case of `CCOc1ccc(NC(=S)NC(=O)c2ccccc2)c([N+](=O)[O-])c1` it was 11%.
In the case of `CC1=C(C(=O)Nc2ccccc2)C(c2cccc(Br)c2)NC(=S)N1` (configuration not stated) it was 8%; in that of `CCN1C(=O)/C(=C2\SC(=S)N(CC(=O)O)C2=O)c2ccccc21`, 7%; in that of `COc1ccc(-c2nc(-c3ccccn3)no2)cc1OC`, 10%.
In the case of `Ic1cccc(-c2nc(-c3ccncc3)no2)c1`, the inhibition is 59% (active).
For `O=C(COc1ccc(Br)cc1)Nc1cccc(-c2nc3cc(Cl)ccc3o2)c1` the value was 12%.
For `CCOC(=O)c1c(NC(=O)COc2ccc(Cl)cc2)sc2c1CCN(C(=O)OCC)C2` the value was 38%.
For `COc1cccc(C(=O)Nc2ccc(-c3ccc(NC(=O)c4cccc(OC)c4)cc3)cc2)c1` the value was 2%; for `O=c1c(-c2ccccc2Cl)c(C(F)(F)F)oc2c(O)c(O)ccc12`, 41%.
Consider `O=C(NC(=S)Nc1cc(-c2nc3ccccc3s2)ccc1Cl)c1ccccc1`, for which the inhibition was 37%.
On to `Cc1cccc(C(=O)NN=C2CCCCC2)c1`, for which the inhibition was 7%.
Consider `COc1ccc(C(=O)Nc2cccc(-c3nc4cc(C)c(C)cc4o3)c2)cc1[N+](=O)[O-]`, for which the inhibition was 52% (active).
In the case of `Clc1ccc(OCCOCCOc2cccc3cccnc23)c2ccccc12` it was 45%.
For `CCOC(=O)C(=Cc1cc(OC)c(O)c([N+](=O)[O-])c1)C(=O)OCC`, the inhibition is 5%.
For `COc1ccc(NC(=O)/C(C#N)=C/c2cn(CC(=O)Nc3ccccc3)c3ccccc23)cc1` the value was 59% (active).
In the case of `CN1C(=O)NC(=O)/C(=C/c2ccc(-c3ccc([N+](=O)[O-])cc3Cl)o2)C1=O` it was 55% (active); in that of `COc1ccc(NC(=O)c2sc3cc(C)ccc3c2Cl)c(OC)c1`, 3%.
As to `Cc1ccc([N+](=O)[O-])cc1NC(=O)COc1ccc(Cl)cc1C`, the inhibition is 13%.
In the case of `O=C(O)c1ccc(N/N=C/c2ccccc2C(F)(F)F)cc1` it was 6%; in that of `O=C(Nc1nccs1)c1sc2ccccc2c1Cl`, 7%.
In the case of `O=C(CN1C(=O)C2C3CCC(C3)C2C1=O)Nc1ccccc1` (configuration not stated) it was 14%.
For `CC(=O)Nc1ccc(NC(=O)c2cc(Cl)ccc2Cl)cc1` the value was 6%; for `Cc1n[nH]c(C)c1Sc1ccc(Cl)cc1`, 17%; for `C=CCOC(=O)C1=C(C)NC2=C(C(=O)CCC2)C1c1ccc(OCc2ccccc2)c(OC)c1` (configuration not stated), 15%.
Consider `O=C1C=C/C(=N\S(=O)(=O)c2ccc(Cl)cc2)C=C1Cl`, for which the inhibition was 37%.
For `O=C(Nc1ccc(Cl)c(-c2nc3ccccc3[nH]2)c1)c1cc2ccccc2o1` the value was 11%.
Take `COC(=O)c1cc(NC(=S)NC(=O)c2ccc(C)cc2)cc(C(=O)OC)c1`: the inhibition is 54% (active).
Take `CCOC(=O)C1=C(c2ccccc2)OC(N)=C(C#N)C1c1cccs1` (configuration not stated): the inhibition is 15%.
For the compound `O=C(Nc1ccc(O)cc1)c1ccc2c(c1)C(=O)N(c1ccccn1)C2=O`, the inhibition is 13%.
In the case of `COc1ccc(C(=O)NC(CC(=O)O)c2ccccc2)cc1` (configuration not stated) it was 0%.
Consider `Oc1c(C=Nc2cccc3nsnc23)cc(Br)c2ccccc12`, for which the inhibition is 5%.
For `CSc1nc2ccccc2n1CCOc1ccc(C)cc1` the value was 8%; for `CCOC(=O)c1ccc(NC(=O)CSc2nnnn2-c2c(C)cc(C)cc2C)cc1`, 55% (active).
